# Reference: publication PMC7862700, “An all-to-all approach to the identification of sequence-specific readers for epigenetic DNA modifications on cytosine”
# Legend:
# Assay in all cases: DAPPL (digital affinity profiling via proximity ligation, sequencing); 10 mM Tris-HCl pH 7.5, 50 mM NaCl, 1 mM DTT, 4% glycerol, room temperature, 30 min; GST-TFs on glutathione beads, 16-mer random dsDNA library, 0.1% formaldehyde crosslink after washing; high values mean tight binding
# FLI1 = biological target: T1, FLI1 (Homo sapiens, UniProt Q01543 1-452); conditions: protein: recombinant; tags: N-terminal GST; dsDNA, one strand shown
# T1 sequence: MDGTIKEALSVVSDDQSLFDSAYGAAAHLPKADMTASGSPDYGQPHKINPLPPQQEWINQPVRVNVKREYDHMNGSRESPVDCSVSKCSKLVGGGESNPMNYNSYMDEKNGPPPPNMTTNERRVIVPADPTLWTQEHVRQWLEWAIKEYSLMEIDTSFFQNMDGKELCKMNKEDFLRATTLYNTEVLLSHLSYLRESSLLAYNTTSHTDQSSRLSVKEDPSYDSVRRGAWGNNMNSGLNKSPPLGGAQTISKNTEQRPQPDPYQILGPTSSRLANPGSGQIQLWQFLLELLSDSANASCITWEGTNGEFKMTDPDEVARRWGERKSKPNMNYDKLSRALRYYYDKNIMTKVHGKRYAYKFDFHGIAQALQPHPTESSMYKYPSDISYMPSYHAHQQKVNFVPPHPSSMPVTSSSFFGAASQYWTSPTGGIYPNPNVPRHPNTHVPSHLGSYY
# Method in brief: (§1)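 Human transcription factors carrying a GST fusion were produced in yeast, bound to glutathione beads, tagged with DNA barcodes and pooled together with a tag-only sample. Each pool was held with 200 nmole of a random double-stranded 16-mer DNA library in Tris/NaCl/DTT/glycerol buffer for 30 min at room temperature, then washed, crosslinked in 0.1% formaldehyde, proximity-ligated with BsaI/T4 ligase (1 h, 37 °C), PCR-amplified and sequenced on an Illumina NextSeq500. Binding signal is the read frequency of each hexamer for a given factor divided by its frequency in the tag-only sample.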
# ELK1 = biological target: T2, ELK1 (Homo sapiens, UniProt P19419 1-428); conditions: protein: recombinant; tags: N-terminal GST; dsDNA, one strand shown
# T2 sequence: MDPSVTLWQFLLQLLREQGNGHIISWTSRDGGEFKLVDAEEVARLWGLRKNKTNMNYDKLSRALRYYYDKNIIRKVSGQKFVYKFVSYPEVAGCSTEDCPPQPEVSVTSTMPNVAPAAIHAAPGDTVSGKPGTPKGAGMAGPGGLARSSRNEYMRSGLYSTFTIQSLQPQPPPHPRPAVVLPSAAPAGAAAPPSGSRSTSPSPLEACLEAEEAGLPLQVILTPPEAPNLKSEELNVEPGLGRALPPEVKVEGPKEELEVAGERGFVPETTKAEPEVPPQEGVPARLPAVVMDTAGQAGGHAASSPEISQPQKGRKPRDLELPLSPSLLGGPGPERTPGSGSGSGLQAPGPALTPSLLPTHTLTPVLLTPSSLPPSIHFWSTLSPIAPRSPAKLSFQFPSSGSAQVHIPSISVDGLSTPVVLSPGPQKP
# Method in brief: as §1
# GABPA = biological target: T3, GABPA (Homo sapiens, UniProt Q06546 1-454); conditions: protein: recombinant; tags: N-terminal GST; dsDNA, one strand shown
# T3 sequence: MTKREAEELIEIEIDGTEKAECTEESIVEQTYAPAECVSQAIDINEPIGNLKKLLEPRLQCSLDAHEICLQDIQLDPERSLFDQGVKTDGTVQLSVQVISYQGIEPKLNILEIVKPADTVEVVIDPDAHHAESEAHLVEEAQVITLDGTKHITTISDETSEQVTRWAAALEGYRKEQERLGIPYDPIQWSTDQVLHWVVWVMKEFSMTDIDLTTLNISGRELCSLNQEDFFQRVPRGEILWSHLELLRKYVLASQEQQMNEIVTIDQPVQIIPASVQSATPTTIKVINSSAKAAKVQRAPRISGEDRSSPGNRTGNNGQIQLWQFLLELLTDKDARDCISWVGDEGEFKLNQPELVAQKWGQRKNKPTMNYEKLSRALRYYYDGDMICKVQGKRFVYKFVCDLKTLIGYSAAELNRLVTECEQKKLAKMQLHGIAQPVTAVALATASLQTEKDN
# Method in brief: as §1
# ERG = biological target: T4, ERG (Homo sapiens, UniProt P11308 1-479); conditions: protein: recombinant; tags: N-terminal GST; dsDNA, one strand shown
# T4 sequence: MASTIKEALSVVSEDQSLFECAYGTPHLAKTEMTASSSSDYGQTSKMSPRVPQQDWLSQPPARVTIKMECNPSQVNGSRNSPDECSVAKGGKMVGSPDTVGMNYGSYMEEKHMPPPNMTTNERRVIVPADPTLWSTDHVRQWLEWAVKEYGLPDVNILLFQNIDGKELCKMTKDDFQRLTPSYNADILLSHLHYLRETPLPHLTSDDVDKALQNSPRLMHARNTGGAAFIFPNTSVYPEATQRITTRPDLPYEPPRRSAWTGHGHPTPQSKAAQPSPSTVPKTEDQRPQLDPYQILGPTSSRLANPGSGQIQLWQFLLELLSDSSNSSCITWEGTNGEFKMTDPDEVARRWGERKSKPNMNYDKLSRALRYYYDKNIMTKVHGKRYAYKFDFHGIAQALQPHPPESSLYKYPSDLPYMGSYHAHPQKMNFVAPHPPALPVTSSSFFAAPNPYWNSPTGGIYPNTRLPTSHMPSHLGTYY
# Method in brief: as §1
# ELF1 = ELF1 (Homo sapiens, UniProt P32519 1-619); conditions: protein: recombinant; tags: N-terminal GST; dsDNA, one strand shown
# Method in brief: as §1
# EHF = biological target: T5, EHF (Homo sapiens, UniProt Q9NZC4 1-300); conditions: protein: recombinant; tags: N-terminal GST; dsDNA, one strand shown
# T5 sequence: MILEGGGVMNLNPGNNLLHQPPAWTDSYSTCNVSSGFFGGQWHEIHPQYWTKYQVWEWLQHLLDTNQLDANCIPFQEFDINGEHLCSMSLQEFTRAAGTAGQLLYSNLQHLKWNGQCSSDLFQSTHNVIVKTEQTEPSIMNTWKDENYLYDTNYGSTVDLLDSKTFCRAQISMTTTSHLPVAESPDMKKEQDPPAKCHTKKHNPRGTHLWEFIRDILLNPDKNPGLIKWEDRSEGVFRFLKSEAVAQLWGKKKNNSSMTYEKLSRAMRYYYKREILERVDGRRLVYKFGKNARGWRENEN
# Method in brief: as §1
# SPI1 = SPI1 (Homo sapiens, UniProt P17947 1-270); conditions: protein: recombinant; tags: N-terminal GST; dsDNA, one strand shown
# Method in brief: as §1
# SPIB = SPIB (Homo sapiens, UniProt Q01892 1-262); conditions: protein: recombinant; tags: N-terminal GST; dsDNA, one strand shown
# Method in brief: as §1
# ELK3 = biological target: T6, ELK3 (Homo sapiens, UniProt P41970 1-407); conditions: protein: recombinant; tags: N-terminal GST; dsDNA, one strand shown
# T6 sequence: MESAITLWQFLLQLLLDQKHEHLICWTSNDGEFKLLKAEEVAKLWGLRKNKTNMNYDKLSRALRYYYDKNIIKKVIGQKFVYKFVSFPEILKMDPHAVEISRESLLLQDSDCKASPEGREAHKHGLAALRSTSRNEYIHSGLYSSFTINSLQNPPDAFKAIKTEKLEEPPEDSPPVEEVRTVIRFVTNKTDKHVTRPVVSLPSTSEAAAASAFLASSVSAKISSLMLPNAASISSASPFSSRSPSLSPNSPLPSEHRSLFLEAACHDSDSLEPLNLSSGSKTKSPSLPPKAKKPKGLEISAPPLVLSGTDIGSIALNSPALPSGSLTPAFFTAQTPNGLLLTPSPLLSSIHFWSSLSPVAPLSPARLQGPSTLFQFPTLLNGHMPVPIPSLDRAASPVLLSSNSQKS
# Method in brief: as §1
# FEV = biological target: T7, FEV (Homo sapiens, UniProt Q99581 1-238); conditions: protein: recombinant; tags: N-terminal GST; dsDNA, one strand shown
# T7 sequence: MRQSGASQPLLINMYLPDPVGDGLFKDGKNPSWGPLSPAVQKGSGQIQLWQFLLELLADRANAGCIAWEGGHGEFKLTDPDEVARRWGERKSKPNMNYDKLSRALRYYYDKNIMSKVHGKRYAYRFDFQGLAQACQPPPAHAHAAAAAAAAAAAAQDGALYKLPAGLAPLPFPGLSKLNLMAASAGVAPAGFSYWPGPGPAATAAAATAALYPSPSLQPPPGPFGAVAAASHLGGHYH
# Method in brief: as §1
# ETV5 = ETV5 (Homo sapiens, UniProt P41161 1-510); conditions: protein: recombinant; tags: N-terminal GST; dsDNA, one strand shown
# Method in brief: as §1
# HSF1 = HSF1 (Homo sapiens, UniProt Q00613 1-529); conditions: protein: recombinant; tags: N-terminal GST; chain copies: 3; dsDNA, one strand shown
# Method in brief: as §1
# SPIC = biological target: T8, SPIC (Homo sapiens, UniProt Q8N5J4 1-248); conditions: protein: recombinant; tags: N-terminal GST; dsDNA, one strand shown
# T8 sequence: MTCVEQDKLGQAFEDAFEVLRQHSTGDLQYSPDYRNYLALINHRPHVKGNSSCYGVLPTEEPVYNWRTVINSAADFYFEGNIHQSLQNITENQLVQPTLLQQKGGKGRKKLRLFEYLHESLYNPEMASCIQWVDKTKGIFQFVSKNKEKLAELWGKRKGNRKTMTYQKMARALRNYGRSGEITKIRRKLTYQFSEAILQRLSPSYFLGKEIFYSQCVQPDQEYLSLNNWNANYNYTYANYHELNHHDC
# Method in brief: as §1
# ELF4 = ELF4 (Homo sapiens, UniProt Q99607 1-663); conditions: protein: recombinant; tags: N-terminal GST; dsDNA, one strand shown
# Method in brief: as §1
# ELK4 = biological target: T9, ELK4 (Homo sapiens, UniProt P28324-2 1-405); conditions: protein: recombinant; tags: N-terminal GST; dsDNA, one strand shown
# T9 sequence: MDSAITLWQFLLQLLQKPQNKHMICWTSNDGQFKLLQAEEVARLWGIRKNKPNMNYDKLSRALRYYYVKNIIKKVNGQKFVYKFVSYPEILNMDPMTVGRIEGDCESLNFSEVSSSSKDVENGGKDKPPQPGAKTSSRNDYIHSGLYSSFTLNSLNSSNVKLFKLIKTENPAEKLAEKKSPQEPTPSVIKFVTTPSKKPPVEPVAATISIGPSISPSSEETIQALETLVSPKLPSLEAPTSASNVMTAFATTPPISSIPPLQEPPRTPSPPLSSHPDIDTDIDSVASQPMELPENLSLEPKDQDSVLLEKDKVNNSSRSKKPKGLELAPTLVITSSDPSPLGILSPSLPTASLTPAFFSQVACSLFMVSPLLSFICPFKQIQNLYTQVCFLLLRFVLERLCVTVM
# Method in brief: as §1
# ETV2 = biological target: T10, ETV2 (Homo sapiens, UniProt O00321 1-342); conditions: protein: recombinant; tags: N-terminal GST; dsDNA, one strand shown
# T10 sequence: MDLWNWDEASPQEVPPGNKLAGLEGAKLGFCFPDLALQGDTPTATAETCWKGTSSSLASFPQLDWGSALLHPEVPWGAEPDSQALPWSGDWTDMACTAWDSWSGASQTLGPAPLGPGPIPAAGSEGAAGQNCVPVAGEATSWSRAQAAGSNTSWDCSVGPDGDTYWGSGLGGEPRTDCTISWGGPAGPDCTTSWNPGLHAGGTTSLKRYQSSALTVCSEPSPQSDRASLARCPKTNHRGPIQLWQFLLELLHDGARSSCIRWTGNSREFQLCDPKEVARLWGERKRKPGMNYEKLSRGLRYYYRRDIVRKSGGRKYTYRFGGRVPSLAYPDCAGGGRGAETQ
# Method in brief: as §1
# ELF3 = biological target: T11, ELF3 (Homo sapiens, UniProt P78545 1-371); conditions: protein: recombinant; tags: N-terminal GST; dsDNA, one strand shown
# T11 sequence: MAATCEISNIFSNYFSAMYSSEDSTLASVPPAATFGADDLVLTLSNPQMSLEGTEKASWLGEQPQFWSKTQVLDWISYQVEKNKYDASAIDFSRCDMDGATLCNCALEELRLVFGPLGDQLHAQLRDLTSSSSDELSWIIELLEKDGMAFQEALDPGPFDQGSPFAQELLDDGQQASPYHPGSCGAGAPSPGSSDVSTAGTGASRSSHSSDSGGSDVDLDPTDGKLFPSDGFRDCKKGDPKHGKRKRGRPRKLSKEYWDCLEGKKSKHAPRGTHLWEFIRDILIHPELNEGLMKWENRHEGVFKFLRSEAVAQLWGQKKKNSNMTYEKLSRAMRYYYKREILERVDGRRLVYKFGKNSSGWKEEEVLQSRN
# Method in brief: as §1
# ETV1 = ETV1 (Homo sapiens, UniProt P50549 1-477); conditions: protein: recombinant; tags: N-terminal GST; dsDNA, one strand shown
# Method in brief: as §1
# ETV5, sequence (P41161 whole entry): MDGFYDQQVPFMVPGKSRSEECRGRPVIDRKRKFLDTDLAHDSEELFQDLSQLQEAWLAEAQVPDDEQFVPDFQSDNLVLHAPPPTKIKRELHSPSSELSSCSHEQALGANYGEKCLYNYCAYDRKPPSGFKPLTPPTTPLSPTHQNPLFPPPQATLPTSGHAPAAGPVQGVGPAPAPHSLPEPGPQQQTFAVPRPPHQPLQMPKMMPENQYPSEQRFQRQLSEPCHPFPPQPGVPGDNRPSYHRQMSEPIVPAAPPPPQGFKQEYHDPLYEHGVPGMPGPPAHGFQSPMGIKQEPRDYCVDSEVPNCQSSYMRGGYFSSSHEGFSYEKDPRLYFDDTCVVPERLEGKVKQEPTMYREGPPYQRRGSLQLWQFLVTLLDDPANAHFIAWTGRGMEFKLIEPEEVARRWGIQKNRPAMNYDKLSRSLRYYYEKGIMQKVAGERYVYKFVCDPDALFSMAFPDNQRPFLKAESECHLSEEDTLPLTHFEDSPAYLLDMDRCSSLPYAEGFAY
# ELF4, sequence (Q99607 whole entry): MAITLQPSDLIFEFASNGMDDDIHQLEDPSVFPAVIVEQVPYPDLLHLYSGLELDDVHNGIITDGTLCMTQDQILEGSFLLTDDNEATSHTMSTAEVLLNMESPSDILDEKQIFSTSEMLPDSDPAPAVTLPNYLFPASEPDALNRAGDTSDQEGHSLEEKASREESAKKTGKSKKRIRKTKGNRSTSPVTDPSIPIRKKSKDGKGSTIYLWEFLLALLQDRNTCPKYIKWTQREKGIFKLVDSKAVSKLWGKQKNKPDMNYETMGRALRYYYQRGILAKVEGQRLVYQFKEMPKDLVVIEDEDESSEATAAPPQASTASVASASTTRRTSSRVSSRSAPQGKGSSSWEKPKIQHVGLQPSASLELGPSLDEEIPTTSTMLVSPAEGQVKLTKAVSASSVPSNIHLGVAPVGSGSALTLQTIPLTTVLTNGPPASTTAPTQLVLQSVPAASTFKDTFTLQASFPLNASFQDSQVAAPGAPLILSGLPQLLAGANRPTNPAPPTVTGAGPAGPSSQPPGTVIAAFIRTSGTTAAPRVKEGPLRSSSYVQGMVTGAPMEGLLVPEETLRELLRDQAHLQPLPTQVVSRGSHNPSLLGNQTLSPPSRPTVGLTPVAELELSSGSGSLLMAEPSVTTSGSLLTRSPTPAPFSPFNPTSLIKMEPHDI
# ETV1, sequence (P50549 whole entry): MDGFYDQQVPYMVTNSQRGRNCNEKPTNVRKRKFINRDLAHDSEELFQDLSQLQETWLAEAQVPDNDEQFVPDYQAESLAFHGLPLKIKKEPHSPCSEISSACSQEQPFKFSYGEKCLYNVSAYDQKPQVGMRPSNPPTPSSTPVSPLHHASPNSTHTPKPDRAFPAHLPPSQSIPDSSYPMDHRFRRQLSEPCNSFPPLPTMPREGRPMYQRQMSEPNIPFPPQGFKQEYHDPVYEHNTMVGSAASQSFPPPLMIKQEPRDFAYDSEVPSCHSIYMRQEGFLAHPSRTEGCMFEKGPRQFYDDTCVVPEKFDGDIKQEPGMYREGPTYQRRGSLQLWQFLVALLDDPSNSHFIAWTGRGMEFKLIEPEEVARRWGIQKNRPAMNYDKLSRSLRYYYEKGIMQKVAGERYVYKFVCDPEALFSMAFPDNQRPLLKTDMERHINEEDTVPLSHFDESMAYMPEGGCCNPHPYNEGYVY
# HSF1, sequence (Q00613 whole entry): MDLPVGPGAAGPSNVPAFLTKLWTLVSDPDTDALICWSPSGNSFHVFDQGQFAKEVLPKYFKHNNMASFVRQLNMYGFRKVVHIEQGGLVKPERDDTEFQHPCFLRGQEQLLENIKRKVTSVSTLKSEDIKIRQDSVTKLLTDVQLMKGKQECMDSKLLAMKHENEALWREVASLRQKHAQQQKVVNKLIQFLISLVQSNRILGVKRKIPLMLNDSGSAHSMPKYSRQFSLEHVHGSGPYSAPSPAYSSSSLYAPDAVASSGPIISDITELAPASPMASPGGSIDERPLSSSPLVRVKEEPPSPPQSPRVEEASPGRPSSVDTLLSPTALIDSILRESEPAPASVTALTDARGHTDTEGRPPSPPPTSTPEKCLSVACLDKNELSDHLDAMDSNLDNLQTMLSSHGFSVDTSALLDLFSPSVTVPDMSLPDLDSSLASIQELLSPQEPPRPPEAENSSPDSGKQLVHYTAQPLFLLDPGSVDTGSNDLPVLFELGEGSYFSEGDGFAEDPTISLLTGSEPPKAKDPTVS
# ELF1, sequence (P32519 whole entry): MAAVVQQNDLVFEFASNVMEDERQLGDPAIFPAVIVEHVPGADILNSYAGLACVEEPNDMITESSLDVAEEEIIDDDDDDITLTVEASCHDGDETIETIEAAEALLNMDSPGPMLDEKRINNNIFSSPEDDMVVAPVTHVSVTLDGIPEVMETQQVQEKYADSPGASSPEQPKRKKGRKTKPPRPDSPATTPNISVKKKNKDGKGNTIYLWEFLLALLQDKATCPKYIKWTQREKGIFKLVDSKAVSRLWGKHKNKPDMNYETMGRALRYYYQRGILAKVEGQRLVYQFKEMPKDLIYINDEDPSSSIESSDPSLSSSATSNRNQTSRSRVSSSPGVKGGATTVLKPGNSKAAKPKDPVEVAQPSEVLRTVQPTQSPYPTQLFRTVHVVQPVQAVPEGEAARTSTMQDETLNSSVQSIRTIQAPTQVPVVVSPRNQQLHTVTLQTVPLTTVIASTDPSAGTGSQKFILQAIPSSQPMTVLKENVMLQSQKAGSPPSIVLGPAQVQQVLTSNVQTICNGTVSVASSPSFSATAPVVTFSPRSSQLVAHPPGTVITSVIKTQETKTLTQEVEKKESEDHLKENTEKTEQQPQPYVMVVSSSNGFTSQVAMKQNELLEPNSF
# SPIB, sequence (Q01892 whole entry): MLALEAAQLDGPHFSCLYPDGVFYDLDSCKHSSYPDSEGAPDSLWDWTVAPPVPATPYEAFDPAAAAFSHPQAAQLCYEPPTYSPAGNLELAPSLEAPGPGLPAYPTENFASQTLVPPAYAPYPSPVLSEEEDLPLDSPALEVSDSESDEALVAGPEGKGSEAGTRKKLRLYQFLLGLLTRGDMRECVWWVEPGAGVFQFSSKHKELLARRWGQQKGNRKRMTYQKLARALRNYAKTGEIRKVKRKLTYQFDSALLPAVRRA
sequence,measurement,setting,value
AATGGG,binding signal,FLI1,"1.26 fold enrichment (6-mer frequency, TF over GST control)"
same,binding signal,ELK1,"1.24 fold enrichment (6-mer frequency, TF over GST control)"
same,binding signal,GABPA,"1.18 fold enrichment (6-mer frequency, TF over GST control)"
same,binding signal,ERG,"1.16 fold enrichment (6-mer frequency, TF over GST control)"
same,binding signal,ELF1,"1.2 fold enrichment (6-mer frequency, TF over GST control)"
same,binding signal,EHF,"1.29 fold enrichment (6-mer frequency, TF over GST control)"
same,binding signal,SPI1,"1.34 fold enrichment (6-mer frequency, TF over GST control)"
same,binding signal,SPIB,"1.22 fold enrichment (6-mer frequency, TF over GST control)"
same,binding signal,ELK3,"1.08 fold enrichment (6-mer frequency, TF over GST control)"
same,binding signal,FEV,"1.25 fold enrichment (6-mer frequency, TF over GST control)"
same,binding signal,ETV5,"1.28 fold enrichment (6-mer frequency, TF over GST control)"
same,binding signal,HSF1,"1.02 fold enrichment (6-mer frequency, TF over GST control)"
same,binding signal,SPIC,"1.26 fold enrichment (6-mer frequency, TF over GST control)"
same,binding signal,ELF4,"1.16 fold enrichment (6-mer frequency, TF over GST control)"
same,binding signal,ELK4,"1.27 fold enrichment (6-mer frequency, TF over GST control)"
same,binding signal,ETV2,"1.22 fold enrichment (6-mer frequency, TF over GST control)"
same,binding signal,ELF3,"1.13 fold enrichment (6-mer frequency, TF over GST control)"
same,binding signal,ETV1,"1.21 fold enrichment (6-mer frequency, TF over GST control)"
